HT1080 IDH1KD tx: toxicity to HT-1080 IDH1 knockdown cells (counter line); AID 686971; HT-1080 IDH1 knockdown viability, ATP luminescence, 48 h; actives 2% (n = 360,000); Potency, µM (series often up to 46.1 µM), without a hit: at the top dose activity, negative = toxicity, most hits filed as cytotoxic;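 note: potency is the fitted concentration of half-maximal effect; 0% = DMSO wells and -100% = cell-free medium wells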
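After a 2 h attachment period, IDH1KD HT-1080 cells took pin-transferred compound for 48 h at 37 °C; ATP-based luminescence after 10 min room-temperature reagent incubation reported viability.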
ELG1 DNA repair: ELG1-dependent DNA repair inhibition | HEK293T ELG1-luciferase reporter, luminescence, 16 h; DNA damage induced by 5-fluorouridine | Potency, µM (titrated, usually from 46.1 µM), without a hit: at the highest dose activity change, negative = inhibition, most hits filed as inhibitors | actives 2.3% (n = 330,000) | AID 504467; note: potency is the fitted concentration of half-maximal effect; nearly all actives have a fitted effect of over 55% in size
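DMSO vehicle served as the neutral condition. Each well held 2,000 cells given 5-fluorouridine plus compound; after 16 hr at 37 °C/5% CO2, ONE-Glo was added and luciferase measured 30 min later.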
HT1080NT lethal: kills 2HG-producing HT-1080-NT fibrosarcoma cells | HT-1080-NT fibrosarcoma viability, CellTiter-Glo ATP luminescence, 48 h | Potency, µM (series often up to 46.1 µM), without a hit: top-dose activity, negative = less viability, hits mostly cytotoxic | actives 1.6% (n = 360,000) | AID 686970;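 note: NT is the 2HG producing partner of a matched IDH1 knockdown line; potency is the fitted concentration of half-maximal effect; 0% = DMSO-treated cells and -100% = media-only wells without cells; nearly all actives have a fitted effect of over 55% in size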
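A 48-hour cytotoxicity screen used HT-1080-NT cells plated 2 hours before compound delivery. ATP-based CellTiter-Glo luminescence measured viability, normalized to DMSO and no-cell controls.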
DT40 TDP1 CPT: growth inhibition of DT40 Tdp1-/-;hTDP1 cells with camptothecin (screen for TDP1 inhibitors); chicken DT40 Tdp1-/-;hTDP1 cells + 20 nM CPT, ATP luminescence, 48 h; Potency, µM (titrated, usually from 46.2 µM), inactives show top-dose activity change, negative = growth inhibition, usual class: inhibitors; actives 12% (n = 420,000); note: potency is the fitted concentration of half-maximal effect; nearly all actives have a fitted effect of over 55% in size
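Chicken DT40 Tdp1-/- cells complemented with human TDP1, 400 cells/well, exposed to compounds plus 20 nM camptothecin for at least 48 h at 37 C; viability read as ATP content by CellTiter-Glo luminescence.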
IL1B secr inh: blocks inflammasome-driven IL-1 beta release; THP-1 LPS/ATP IL-1B secretion, AlphaLISA, 16 h; stronger effect = lower value; activity change, % at 57.5 µM; actives 4.7% (n = 360,000); AID 743279; in the data active = activity change below about -50%; inconclusive = mostly about -30% to -49%
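Secreted IL-1B measured by AlphaLISA bead assay after 16 h compound exposure of THP-1 cells; compounds (final up to 57.5 uM) added 1 h before LPS (250 ng/mL) and ATP (1.25 mM) stimulation; lower signal means less secretion.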
DT40 TDP1 no CPT: qHTS for Inhibitors of human tyrosyl-DNA phosphodiesterase 1 (TDP1): qHTS in cells in absence of CPT | Potency, µM (titrated, usually from 46.2 µM), without a hit: at the highest dose activity change, negative = growth inhibition, actives largely listed as inhibitors | actives 15% (n = 420,000) | AID 686978, 2013 | DT40 Tdp1-/- hTDP1 cells, no CPT, ATP luminescence, 48 h; note: potency is the fitted concentration of half-maximal effect; nearly all actives have a fitted effect of over 55% in size
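Cells were dispensed at 400 per well, compounds added by pin tool, plates incubated ≥48 hr at 37 °C, then CellTiter-Glo added for 30 min at room temperature before luminescence reading. Line: DT40 Tdp1-/- complemented with hTDP1; camptothecin omitted.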
* = called active by the depositor; ? = inconclusive; . = not tested or not shown; [ ] = another dose, or the depositor's remark. Compounds with a hit are over-represented: about 19% of the library has one in this group of screens. Unless noted, calls come from the whole dose curve; as a rule, active = well fitted curve in the direction sought with a large enough effect; inconclusive = small, poorly fitted or top-dose-only effect, or another doubt; inactive = no such curve, though single readings can be large; an effect the other way counts as inactive or inconclusive. Unless noted, % is set by controls: 0 for no effect and ±100 for the full control effect.

SMILES | HT1080 IDH1KD tx | ELG1 DNA repair | HT1080NT lethal | DT40 TDP1 CPT | IL1B secr inh | DT40 TDP1 no CPT
COc1cc(OC)c(/C=C/c2cc(/C=C/c3c(OC)cc(OC)cc3OC)[n+](C)c3ccccc23)c(OC)c1 | . | . | . | 1.6µM* | . | 1.1µM*
Cc1ccc(C(=O)Nc2nc(-c3ccccc3)c(-c3ccccc3)o2)cc1 | ? | -1% | -4% | 21µM* | -9 | 18µM*
Cc1cccc(NC(=O)c2ccccc2O)c1C | -18% | ? | ? | 21µM* | -61* | ?
Cc1ccc(C(C)C)c(OCCN)c1 | 2% | -5% | -7% | -29% | -11 | ?
CNc1nn(-c2cccc(Cl)c2)nc1N | -12% | ? | -13% | ? | -13 | 2.1µM*
CC(/C=N\N1CCN(Cc2ccc(C)cc2)CC1)=C\c1ccccc1 | -1% | 14% | -10% | -10% | 11 | -23%
Cc1cc(C)c2c(NC(=O)CCl)nn(C)c2n1 | ? | ? | ? | 13µM* | -98* | 12µM*
CCc1ccc(C(O)(CC)C(CN2CCOCC2)c2ccccc2)cc1 (stereo not drawn) | -15% | -21% | ? | ? | -20 | ?
COc1ccc(CN2CC(=O)N3[C@H]4c5ccc(OC)cc5OC[C@@H]4[C@H](c4ccccc4)[C@]3(C)C2=O)cc1 | 3% | ? | -3% | ? | -19 | 18µM*
Cc1nnc2c(N3CCN(c4ccccc4F)CC3)nc3ccccc3n12 | . | . | . | 0% | . | -5%
Cc1ccc(C(=O)NC(=S)Nc2nc(-c3cccc([N+](=O)[O-])c3)cs2)c(Cl)c1 | 20% | 5% | 9% | ? | 4 | ?
CCn1c(=O)cc(SCC(=O)N2CCC(C)CC2)c2ccccc21 | -26% | ? | -3% | ? | -62* | ?
O=C(C[C@H]1C/C=C\C[C@@H](Cc2ccc(F)cc2)C(=O)O[C@H](c2ccccc2)CNC1=O)NCCO | 2% | -5% | -2% | ? | -1 | ?
Cc1cc(C)c(OCCCCN2CCC(C)CC2)c(Br)c1 | ? | ? | ? | ? | -78* | ?
O=S(=O)(NC1=NCCCCC1)c1cc(F)ccc1F | 1% | ? | 1% | -18% | 23 | -11%
O=C(Nc1ccc(Cl)c(Cl)c1)Oc1ccc(NC(=O)c2ccco2)cc1 | -24% | 17% | -19% | ? | -88* | 26µM*
CCOC(=O)C1=C(C)NC(C)=C(C(=O)OCC)C1c1cccc([N+](=O)[O-])c1 | -29% | . | -2% | ? | -2 | 23µM*
COc1cccc(/C=C/C(=O)OCC(=O)NCCC2=CCCCC2)c1 | -4% | 7% | 3% | ? | 20 | 23µM*
Cc1ccc(/C=C/c2onc(C)c2S(=O)(=O)N2CCC(C(=O)N3CCN(c4cccc(C)c4)C(C)C3)CC2)cc1 (stereo not drawn) | . | . | . | 21µM* | . | 12µM*
COc1ccc(C2C(C#N)=C(N)N(N(C)C)C3=C2C(=O)CC(C)(C)C3)cc1 (stereo not drawn) | 4% | 26% | 0% | -4% | -11 | 11%
CCCCNC(=O)c1nc(C2CCN(S(=O)(=O)c3c(F)cccc3F)CC2)oc1-c1cccc(C(F)(F)F)c1 | 1% | . | 2% | 7% | 0 | -10%
CSc1nc(C)c2c(n1)N(c1ccc(C(C)C)cc1)CC2 | 1% | 0% | 5% | ? | 17 | 21µM*
CCCC(CCC)C(=O)Nc1cc(-c2cn3cccnc3n2)ccc1OC | . | . | . | 7% | . | -12%
CCCCCCN1C[C@@H](O)[C@H](n2cc(C3CC3)nn2)C[C@@H]1c1ccccc1 | -3% | . | -10% | 18µM* | -12 | 16µM*
O=C(NCC1CCCO1)c1cn(-c2ccccc2)nc1-c1ccc(F)cc1 (stereo not drawn) | -7% | -13% | -2% | -30% | 5 | -1%
SMILES | HT1080 IDH1KD tx | ELG1 DNA repair | HT1080NT lethal | DT40 TDP1 CPT | IL1B secr inh | DT40 TDP1 no CPT
O=C(NCCN1Cc2ccccc2OC(c2ccsc2)C1)c1cncs1 (stereo not drawn) | . | . | . | -48%[9.04 µM] | . | -93%
NCCSC1CC(=O)N(c2ccc(F)cc2)C1=O (stereo not drawn) | 18% | 10% | 10% | 20% | -22 | 7%
CC(C)CCNC(=O)c1ccc(OC2CCN(S(=O)(=O)N(C)C)CC2)cc1 | -14% | ? | -16% | ? | 26 | ?
CC(C)n1c(O)c(N=NC(=O)CNC(=O)Cc2ccc(Cl)cc2)c2ccccc21 | 0% | -22% | 3% | ? | -13 | ?
COCCNC(=O)C1(C)CCCN(Cc2ccc(Cl)c(Cl)c2)C1 (stereo not drawn) | 7% | . | 24% | 21µM* | 14 | 16µM*
CCn1nnc2cc(C(=O)Nc3ccc(Cl)cc3C)ccc21 | . | . | . | 2% | . | -15%
Cc1ccc(SC2=C[C@@]3(O)CC[C@@H](O)[C@@](Sc4ccc(C)cc4)(C2=O)[C@H]3O)cc1 | -22% | . | -27% | 23µM* | -8 | ?
Cc1ccc2c(=O)c(C(=O)c3ccccc3)cn(CC(=O)Nc3ccccc3)c2n1 | . | . | . | -17% | . | -6%
O=C(CN1CCCN(Cc2ccc(F)cc2)S1(=O)=O)Nc1ccc2c(c1)OCCO2 | . | . | . | -3% | . | -16%
COc1ccc(SCC(=O)Nc2ccc(N3CCN(C)CC3)c(F)c2)cc1 | -13% | ? | -16% | -19% | 33 | ?
CCOC(=O)c1c(C)[nH]c(C)c1C(=O)CSc1nnc(-c2ccc(OC(F)F)cc2)o1 | ? | ? | ? | ? | 18 | 12µM*

Assay outcomes as filed in PubChem.
